Activity calls are given as the source filed them. How the source made its calls: active means hit-call score of the fitted dose curve at least 0.9, where 1 is the maximum; inactive means score below 0.9.

As usually defined, the AC50 is the midpoint of the concentration-response curve, whichever way the signal moves.

Read-out in test [1]: Vascular cell adhesion molecule 1 (VCAM1), VCAM1 (gene 7412)
The experiment in a line: BSK_4H_VCAM1: BioMAP Diversity Plus: 4H Assay for Vascular cell adhesion molecule 1 (VCAM1) Biomarker Activity (AID 2283033).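 On outcome: cell-surface VCAM-1 protein measured by ELISA.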 The following applies: primary human endothelial cells (HUVEC); actives raise or lower the signal. The method, boiled down:
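HUVEC, 24 h post-dose; VCAM-1 by ELISA. Bidirectional curve fit vs DMSO baseline. Parallel SRB total-protein stain (0.1% SRB after 10% TCA fixation, 560 nm) for cytotoxicity.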

Read-out in test [2]: Interferon-gamma inducible Protein 10 (IP10), CXCL10 (gene 3627)
Briefly: BSK_BE3C_IP10: BioMAP Diversity Plus: BE3C Assay for Interferon-gamma inducible Protein 10 (IP10) Biomarker Activity (AID 2283034). The conditions noted are these: primary human bronchial epithelial cells; actives raise or lower the signal. The method, boiled down:
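ELISA readout of IP-10 in BE3C system: primary human bronchial epithelial cells, 24 h post-dosing; bidirectional curve fit vs DMSO baseline.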

Read-out in test [3]: Monokine induced gamma interferon (MIG), CXCL9 (gene 4283)
Briefly: BSK_BE3C_MIG: BioMAP Diversity Plus: BE3C Assay for Monokine induced gamma interferon (MIG) Biomarker Activity (AID 2283035).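 On outcome: MIG protein measured by ELISA in BE3C cultures after 24 h of dosing.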 The following applies: primary human bronchial epithelial cells; actives raise or lower the signal. In outline: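 Dose cells (human primary bronchial epithelial), incubate 24 h, quantify MIG by ELISA, then fit concentration–response in both directions relative to DMSO control.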

Read-out in test [4]: Transforming growth factor beta 1 (TGFb1), TGFB1 (gene 7040)
The experiment in a line: BSK_BE3C_TGFb1: BioMAP Diversity Plus: BE3C Assay for Transforming growth factor beta 1 (TGFb1) Biomarker Activity (AID 2283036;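 on outcome: TGF-b1 protein level measured by ELISA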). The conditions noted are these: primary human bronchial epithelial cells; actives raise or lower the signal. In outline: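 Read-out: ELISA for TGF-b1 in primary human bronchial epithelial cultures, 24 h post-dose. Bidirectional curve fitting vs DMSO control; gain or loss of signal both scored.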

Read-out in test [5]: Plasminogen activator inhibitor-1 (PAI1), SERPINE1 (gene 5054)
The experiment in a line: BSK_BE3C_PAI1: BioMAP Diversity Plus: BE3C Assay for Plasminogen activator inhibitor-1 (PAI1) Biomarker Activity (AID 2283037). The conditions noted are these: primary human bronchial epithelial cells; actives raise or lower the signal. In outline: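 ELISA read-out of PAI-1 from human bronchial epithelial primary cells, 24 h post-dosing; bidirectional curve fit vs DMSO baseline, gain or loss of signal scored.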

Read-out in test [6]: urokinase plasminogen activator (uPA), PLAU (gene 5328)
The experiment in a line: BSK_BE3C_uPA: BioMAP Diversity Plus: BE3C Assay for urokinase plasminogen activator (uPA) Biomarker Activity (AID 2283038).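 On outcome: uPA protein level quantified by ELISA in cell cultures; uPA read one day after compound addition.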 The following applies: primary human bronchial epithelial cells; actives raise or lower the signal. The method, boiled down: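 Using confluent primary human lung bronchial epithelial cultures, we dosed chemicals, waited 24 h, then ran a uPA ELISA, fitting bidirectionally against DMSO.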

Read-out in test [7]: Urokinase-type plasminogen activator receptor (uPAR), PLAUR (gene 5329)
Briefly: BSK_BE3C_uPAR: BioMAP Diversity Plus: BE3C Assay for Urokinase-type plasminogen activator receptor (uPAR) Biomarker Activity (AID 2283039).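 On outcome: uPAR protein level measured by ELISA on the cells; cells exposed to compound for one day before measurement.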 The conditions noted are these: primary human bronchial epithelial cells; actives raise or lower the signal. In outline:
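ELISA readout of uPAR on human lung primary bronchial epithelial cells, 24 h post-dosing. Bidirectional curve fit relative to DMSO vehicle baseline; gain or loss of signal both scored.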

Read-out in test [8]: Interleukin-6 (IL6), IL6 (gene 3569)
Briefly: BSK_CASM3C_IL6: BioMAP Diversity Plus: CASM3C Assay for Interleukin-6 (IL6) Biomarker Activity for (AID 2283040). The conditions noted are these: primary human coronary artery smooth muscle cells; actives raise or lower the signal.

Read-out in test [9]: Tissue plasminogen activator (tPA), PLAT (gene 5327)
The experiment in a line: BSK_BE3C_tPA: BioMAP Diversity Plus: BE3C Assay for Tissue plasminogen activator (tPA) Biomarker Activity (AID 2283041).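 On outcome: tPA level quantified by ELISA one day after compound addition.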 The following applies: primary human bronchial epithelial cells; actives raise or lower the signal. The method, boiled down:
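ELISA read-out of tPA on human primary bronchial epithelial cells, 24 h post-dosing; bidirectional fit vs DMSO negative control/baseline.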

Read-out in test [10]: Interleukin-8 (IL8), CXCL8 (gene 3576)
The experiment in a line: BSK_CASM3C_IL8: BioMAP Diversity Plus: CASM3C Assay for Interleukin-8 (IL8) Biomarker Activity (AID 2283042).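 Further: IL-8 protein level quantified by ELISA.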 The conditions noted are these: primary human coronary artery smooth muscle cells; actives raise or lower the signal.

Read-out in test [11]: Human Leukocyte Antigen - DR isotype (HLADR), HLA-DRA (gene 3122)
Briefly: BSK_CASM3C_HLADR: BioMAP Diversity Plus: CASM3C Assay for Human Leukocyte Antigen - DR isotype (HLADR) Biomarker Activity (AID 2283043).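 Further: cell-surface HLA-DR protein level quantified by ELISA.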 The conditions noted are these: primary human coronary artery smooth muscle cells; actives raise or lower the signal.

Read-out in test [12]: Macrophage colony-stimulating factor (MCSF), CSF1 (gene 1435)
Briefly: BSK_CASM3C_MCSF: BioMAP Diversity Plus: CASM3C Assay for Macrophage colony-stimulating factor (MCSF) Biomarker Activity (AID 2283044).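 Further: M-CSF protein amount quantified by ELISA after 24 h exposure.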 The conditions noted are these: primary human coronary artery smooth muscle cells; actives raise or lower the signal.

Read-out in test [13]: Low-density lipoprotein receptor (LDLR), LDLR (gene 3949)
Briefly: BSK_CASM3C_LDLR: BioMAP Diversity Plus: CASM3C Assay for Low-density lipoprotein receptor (LDLR) Biomarker Activity (AID 2283045).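 Further: LDLR protein level on the cell surface quantified by ELISA.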 The conditions noted are these: primary human coronary artery smooth muscle cells; actives raise or lower the signal.

Read-out in test [14]: Monocyte Chemoattractant Protein-1 (MCP1), CCL2 (gene 6347)
The experiment in a line: BSK_CASM3C_MCP1: BioMAP Diversity Plus: CASM3C Assay for Monocyte Chemoattractant Protein-1 (MCP1) Biomarker Activity (AID 2283046).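 Further: MCP-1 level quantified by ELISA 24 h after dosing.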 The following applies: primary human coronary artery smooth muscle cells; actives raise or lower the signal.

The nature of test [15]: BSK_CASM3C_Proliferation: Cell Proliferation Assessment in the BioMAP Diversity Plus: CASM3C Assay (AID 2283047).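 Further: sulforhodamine B total protein stain as relative cell number at 560 nm; sub-confluent cells exposed 48 h before staining; fitted both ways against DMSO so gain or loss of cell number.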 The following applies: primary human coronary artery smooth muscle cells.
Read-out in test [16]: Monokine induced gamma interferon (MIG), CXCL9 (gene 4283)
The experiment in a line: BSK_CASM3C_MIG: BioMAP Diversity Plus: CASM3C Assay for Monokine induced gamma interferon (MIG) Biomarker Activity (AID 2283048).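 Further: MIG protein level measured by ELISA.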 The following applies: primary human coronary artery smooth muscle cells; actives raise or lower the signal.

Read-out in test [17]: serum amyloid A (SAA), SAA1 (gene 6288)
Briefly: BSK_CASM3C_SAA: BioMAP Diversity Plus: CASM3C Assay for serum amyloid A (SAA) Biomarker Activity (AID 2283049).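 Further: SAA protein level quantified by ELISA.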 The conditions noted are these: primary human coronary artery smooth muscle cells; actives raise or lower the signal.

Test [18] is described as follows: BSK_CASM3C_SRB: Viability Assessment in the BioMAP Diversity Plus: CASM3C Assay (AID 2283050).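 Further: total protein by SRB staining as cytotoxicity measure in parallel cultures; cells exposed to compound for 24 h.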 The following applies: primary human coronary artery smooth muscle cells.
Read-out in test [19]: Thrombomodulin, THBD (gene 7056)
Briefly: BSK_CASM3C_Thrombomodulin: BioMAP Diversity Plus: CASM3C Assay for Thrombomodulin Biomarker Activity (AID 2283051).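 Further: thrombomodulin protein level measured by ELISA 24 h after dosing.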 The following applies: primary human coronary artery smooth muscle cells; actives raise or lower the signal.

Read-out in test [20]: Tissue Factor, F3 (gene 2152)
Briefly: BSK_CASM3C_TissueFactor: BioMAP Diversity Plus: CASM3C Assay for Tissue Factor Biomarker Activity (AID 2283052).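 Further: cell surface tissue factor protein level read by ELISA.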 The conditions noted are these: primary human coronary artery smooth muscle cells; actives raise or lower the signal.

For `COCN(COC)c1nc(N(COC)COC)nc(N(COC)COC)n1`, the result in test [1], in test [2], in [3], in test [4], in test [5] and in [6] was inactive. The outcome in test [7], in test [8], in test [9], in test [10], in test [11] and in test [12] was inactive. Besides, the result in [13], in test [14], in [15], in test [16], in test [17] and in test [18] was inactive. For the same compound, the outcome in test [19] and in [20] was inactive.
With `O=C1NS(=O)(=O)c2ccccc21`, the result in test [1], in test [2], in test [3], in test [4], in [5] and in test [6] was inactive. The outcome in test [7], in [8], in test [9], in test [10], in test [11] and in test [12] was inactive. Moreover, the result in test [13], in [14], in test [15], in test [16], in test [17] and in test [18] was inactive. Further, the result in [19] and in [20] was inactive.
Regarding `O=C(NO)c1ccccc1`, the result in test [1], in test [2], in test [3], in test [4], in test [5] and in test [6] was inactive. Moreover, the result in test [7], in test [8], in test [9], in test [10], in test [11] and in test [13] was inactive. Also, the result in [14], in test [15], in [16], in test [17], in test [18] and in test [19] was inactive. Also, the result in [20] was inactive. Further, the AC50 in test [12] is 2.51 µM (active).
For `N=C(N)c1ccc(OCCCCCOc2ccc(C(=N)N)cc2)cc1`, the outcome in [1], in test [3], in test [4], in [7], in test [9] and in [13] was inactive. In addition, the outcome in [14], in test [16], in test [17], in [18], in [19] and in [20] was inactive. For the same compound, the AC50 is 24.1 µM (active) in [2]; 10.3 µM (active) in test [5]; 17.5 µM (active) in [6]; 20.7 µM (active) in [8]; 24.1 µM (active) in test [10]; 17.5 µM (active) in [11]. Moreover, the AC50 in test [12] is 15 µM (active); in [15] it was 12.4 µM (active).
In the case of `CCCCCc1ccc(O)cc1`, the AC50 in [1] is 24.9 µM (active); in test [2] it was 16.6 µM (active); in test [3], 32.8 µM (active); in test [4], 20 µM (active); in test [5], 20 µM (active); in test [6], 27.2 µM (active). Also, the AC50 is 30.5 µM (active) in test [7]; 20 µM (active) in test [8]; 11.6 µM (active) in [9]; 20 µM (active) in test [10]; 12.8 µM (active) in test [11]; 14.6 µM (active) in [12]. The AC50 was 10.4 µM (active) in test [13]; 14 µM (active) in test [14]; 11.6 µM (active) in test [15]; 15.4 µM (active) in [16]; 12.7 µM (active) in test [17]; 15.9 µM (active) in test [18]. For the same compound, the AC50 is 34 µM (active) in [19] and 12 µM (active) in test [20].

The values above are taken from PubChem BioAssay (EPA / NIEHS).
